Measured values as given in PubChem BioAssay.
Unmarked numbers belong to inactive results. Active and inactive are the calls of the source. Cut-off read from the data, not from the text of the source, unless noted: active = inhibition above about 33%; inactive = the rest.

Experiments:
[1] = StAR promoter reporter inhibitors, counter-screen for LRH-1 inverse agonist project, cell-based, luminescence, high throughput (AID 651611; in the data active = inhibition above about 28%); conditions: StAR promoter luciferase reporter counterscreen, at 3.6 µM, hits give high values
[2] = target: Nuclear receptor subfamily 5 group A member 2 (Homo sapiens) (UniProt O00482); assay: LRH-1 (NR5A2) inverse agonists, retest, confirmation, cell-based, luminescence (AID 651613; in the data active = inhibition above about 42%;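 note: HEK293T cells co-transfected with LRH-1 and StAR promoter luciferase reporter; 0% = vehicle wells and 100% = parental cells lacking receptor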); conditions: cell-based LRH-1 luciferase reporter, inverse agonism; at 3.6 µM; hits give high values
Sequence of Nuclear receptor subfamily 5 group A member 2 (Homo sapiens) (O00482 whole entry, looked up): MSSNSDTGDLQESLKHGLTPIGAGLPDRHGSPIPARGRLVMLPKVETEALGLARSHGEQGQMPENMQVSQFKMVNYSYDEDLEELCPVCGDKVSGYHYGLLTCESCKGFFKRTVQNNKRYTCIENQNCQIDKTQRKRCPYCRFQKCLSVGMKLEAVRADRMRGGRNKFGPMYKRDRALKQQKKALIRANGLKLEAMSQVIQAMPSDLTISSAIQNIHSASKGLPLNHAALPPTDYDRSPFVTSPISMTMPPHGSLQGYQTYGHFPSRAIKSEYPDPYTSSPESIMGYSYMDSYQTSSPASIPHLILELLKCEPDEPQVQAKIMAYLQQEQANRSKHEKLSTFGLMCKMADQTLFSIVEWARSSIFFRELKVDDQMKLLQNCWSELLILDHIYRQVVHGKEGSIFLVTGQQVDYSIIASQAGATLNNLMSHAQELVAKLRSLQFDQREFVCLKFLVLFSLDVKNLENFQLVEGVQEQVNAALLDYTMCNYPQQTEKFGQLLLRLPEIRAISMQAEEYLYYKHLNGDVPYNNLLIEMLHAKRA

[3] = target: Steroidogenic factor 1 (Homo sapiens) (UniProt Q13285); assay: SF1 (NR5A1) inverse agonists, counter-screen for LRH-1 inverse agonist project, cell-based, luminescence, high throughput (AID 651614; in the data active = inhibition above about 44%;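 note: cells cotransfected with StAR promoter reporter and SF1 expression vector; 0% = vehicle on cells with receptor and 100% = vehicle on cells lacking receptor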); conditions: cell-based SF1 luciferase reporter, at 3.6 µM, hits give high values
Sequence of Steroidogenic factor 1 (Homo sapiens) (Q13285 whole entry, looked up, the tested form may be a part): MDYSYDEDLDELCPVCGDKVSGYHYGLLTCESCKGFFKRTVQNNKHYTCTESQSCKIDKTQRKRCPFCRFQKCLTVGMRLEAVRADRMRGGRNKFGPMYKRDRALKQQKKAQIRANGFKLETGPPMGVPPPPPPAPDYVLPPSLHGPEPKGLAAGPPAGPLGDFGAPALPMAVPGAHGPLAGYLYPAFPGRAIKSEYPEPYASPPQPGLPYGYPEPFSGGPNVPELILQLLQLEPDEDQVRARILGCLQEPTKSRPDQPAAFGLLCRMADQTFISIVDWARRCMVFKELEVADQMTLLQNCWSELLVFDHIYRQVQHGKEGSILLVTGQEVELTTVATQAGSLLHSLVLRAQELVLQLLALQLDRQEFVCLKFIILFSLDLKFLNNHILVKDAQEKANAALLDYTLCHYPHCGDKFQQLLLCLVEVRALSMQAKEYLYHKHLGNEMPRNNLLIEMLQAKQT

[4] = VP16 transactivation reporter inhibitors, counter-screen for LRH-1 inverse agonist project, cell-based, luminescence, high throughput (AID 651615); conditions: Gal4-VP16 luciferase reporter cells, at 3.6 µM, hits give high values

| SMILES | inhibition [1] | inhibition [2] | inhibition [3] | inhibition [4] |
| --- | --- | --- | --- | --- |
| Cc1cc(SC#N)cc(C)c1NC(=O)CCl | 27.4% | 52.8% (active) | 50.9% (active) | -31.6% |
| Cc1cc2oc(C(=O)NCc3ccncc3)c(C)c2cc1C | -3.56% | 36.2% | 39.6% | 3.82% |
| COC(=O)c1ccc(NC(=O)CSc2ccc(-c3ccccn3)nn2)cc1 | -13.3% | 52.9% (active) | 41.7% | -18% |
| OC[C@@H]1CN(Cc2ccc(-c3ccccc3)cc2)C[C@H](n2cnc3c(NC4CCC4)ncnc32)O1 | 16.5% | 53.4% (active) | 60.2% (active) | 56% (active) |
| COc1cccc(C(C)(O)c2nc(-c3cccc(C#N)c3)cs2)c1 (stereo not given) | 19.6% | 55.2% (active) | 49.4% (active) | 22.6% |
| COc1cc(-c2cc(C(=O)Nc3ccncc3)c3ccccc3n2)cc(OC)c1OC | 28.4% (active) | 40.9% | 40.5% | -10.9% |
| Cc1ccc2c(c1)Oc1ccc(NC(=O)CCl)cc1C(=O)N2 | 61.7% (active) | 68.3% (active) | 75.6% (active) | 16.8% |
| COc1ccc(/C=N/n2c(SC)nnc2-c2ccccc2)c(OC)c1OC | 53.5% (active) | 41.2% (active) | 54.4% (active) | -31.8% |
| COCc1cccc(-c2csc(C(C)(O)c3cccc(OC)c3)n2)c1 (stereo not given) | -0.93% | 45.2% (active) | 29.1% | 11.7% |
| Cc1ccc(N2CC(C(=O)Nc3nc4ccc(S(C)(=O)=O)cc4s3)CC2=O)cc1C (stereo not given) | 11.2% | 44.6% (active) | 34.7% | -2.05% |
| COc1cc2nc(/C=C/c3cc(OC)c(OC)c(OC)c3)sc2cc1SC | 35.7% (active) | 45.1% (active) | 58.6% (active) | -2.8% |
| CC(=O)c1ccc(NC(=O)C(C)O/N=C(\N)c2ccccc2)cc1 (stereo not given) | 10.5% | 51.7% (active) | 41.8% | -7.19% |
| COc1ccccc1-c1nnc2sc(-c3ccc(N(C)C)cc3)nn12 | 50.1% (active) | 31% | 57.1% (active) | 31.2% (active) |
| Cc1cc(-c2nnc(SCC(=O)Nc3cccc(C)c3C)n2N)n[nH]1 | 5.59% | 53.3% (active) | 48.2% (active) | -4.91% |
| Cc1cnc(NC(=O)CCCc2nc3ccccc3s2)s1 | 45.5% (active) | 73.1% (active) | 42.5% | 29.4% |
| O=C(COC(=O)Cc1ccc(F)cc1)NCCc1ccccc1 | 3.74% | 37.8% | 36.3% | -0.51% |
| CC1(C(=O)NCc2ccco2)Cc2c(-c3cccc(C(N)=O)c3)ccnc2O1 (stereo not given) | 49.6% (active) | 57.9% (active) | 59.3% (active) | -9.28% |
| O=C(CSc1cc(Cl)ccc1Cl)Nc1ccc(N2CCOCC2)cc1 | 1.91% | 63.9% (active) | 65.3% (active) | 3.31% |
| COc1cc(C2c3cc4c(cc3OC(NNC(N)=S)C2C)OCO4)cc(OC)c1OC (stereo not given) | 49.2% (active) | 35.4% | 44.2% (active) | 14% |
| Cc1c(Cl)cccc1NC(=O)CNc1ccccc1F | -3.5% | 58.7% (active) | 40.6% | -6.92% |
| CCCc1cc(=O)n2nc(N3CCC(C(=O)N4CCN(c5ccc(OC)cc5)CC4)CC3)sc2n1 | 12.6% | 56.5% (active) | 55.1% (active) | 49.8% (active) |
| CCCCc1c(O)nc(SCC(=O)Nc2ccc(OC)cc2)n(-c2ccc(C)c(C)c2)c1=O | 24% | 60% (active) | 51% (active) | -5.8% |
| CCCC(=O)Nc1sc2c(c1C(=O)Nc1ccccn1)CCCC2 | -1.01% | 47.1% (active) | 53.8% (active) | 5.28% |
| O=C(COC(=O)c1ccccc1O)Nc1ccc(N2CCOCC2)cc1 | 0.71% | 59.3% (active) | 60.4% (active) | -1.07% |
| OC(c1ccc2ccccc2n1)c1c(Cl)cccc1Cl (stereo not given) | 12.8% | 42.7% (active) | 41.4% | 17.8% |
